Screening data deposited in PubChem by National Center for Advancing Translational Sciences (NCATS).
ELG1 genotox: genotoxicity induction in ELG1-luciferase HEK293T cells. HEK293T ELG1-luciferase reporter, luminescence, 16 h. Potency, µM (top dose mostly 46 µM), for the others: at the highest dose activity change, positive = activation, most hits filed as activators. actives 1.3% (n = 330,000). AID 504466; further: % of control where 0% means no effect; nearly all actives have a fitted effect of over 60% in size
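Screening used a luciferase reporter fused to human ELG1 in HEK293T cells. Luminescence was read on a CCD plate imager after 16 hr exposure and 30 min ONE-Glo incubation.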
NPC1 prom act: activators of NPC1 promoter; Huh7 NPC1 promoter luciferase reporter, 24 h; Potency, µM (top dose mostly 9.22 µM), without a hit: top-dose activation, hits mostly activators; actives 2.4% (n = 320,000); AID 485313; further: % of control where 0% means no effect; nearly all actives have a fitted effect of over 60% in size
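In 1536-well qHTS, Huh7 cells harboring an NPC1 promoter–luciferase construct received compound for 24 h; activation was quantified by luminescence following luciferase reagent addition.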
Rab9 prom act: Rab9 promoter activation | Huh7 Rab9 promoter-luciferase reporter, luminescence, 24 h | Potency, µM (series often up to 9.22 µM), for inactives: top-dose activation, negative = inhibition, hits mostly activators | actives 2.8% (n = 320,000); further: % of control where 0% means no effect; nearly all actives have a fitted effect of over 60% in size
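Huh7 reporter line, Rab9 promoter upstream of luciferase. Compound exposure 24 h at 37 °C in reduced-serum medium with 10% FBS. Read-out: luminescence.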
FLuc modulator: firefly luciferase modulation, counter-screen for miR-21 project; P08659; purified FLuc, Km substrates, luminescence inhibition; Potency, µM (series often up to 57.5 µM), inactives show at the top dose activity change, negative = inhibition, hits mostly inhibitors; actives 6.9% (n = 360,000); AID 588342;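 further: plate controls were vehicle for no effect and reference inhibitor for full effect; nearly all actives have a fitted effect of over 55% in size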
Target sequence (P08659 whole entry, looked up): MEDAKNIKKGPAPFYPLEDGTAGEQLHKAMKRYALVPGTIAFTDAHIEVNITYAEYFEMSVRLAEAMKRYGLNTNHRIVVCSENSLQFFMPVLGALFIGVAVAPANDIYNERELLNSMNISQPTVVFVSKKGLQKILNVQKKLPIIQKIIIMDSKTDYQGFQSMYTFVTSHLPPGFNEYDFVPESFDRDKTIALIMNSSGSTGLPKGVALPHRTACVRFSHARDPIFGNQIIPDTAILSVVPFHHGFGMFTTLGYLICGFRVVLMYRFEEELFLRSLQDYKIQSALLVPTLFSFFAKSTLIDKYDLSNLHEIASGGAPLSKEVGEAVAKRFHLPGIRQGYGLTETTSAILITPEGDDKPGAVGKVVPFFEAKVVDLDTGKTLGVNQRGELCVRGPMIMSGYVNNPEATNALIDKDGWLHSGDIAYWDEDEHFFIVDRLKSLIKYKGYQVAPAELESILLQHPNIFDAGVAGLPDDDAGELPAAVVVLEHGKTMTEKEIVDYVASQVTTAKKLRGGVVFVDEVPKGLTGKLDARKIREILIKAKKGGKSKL
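Purified P. pyralis luciferase, 10 nM final, with Km-level 10 uM D-luciferin and 10 uM ATP in 50 mM Tris acetate pH 7.5, 10 mM Mg acetate, 0.01% Tween-20, 0.05% BSA; 6-point qHTS titration about 60 µM downward; luminescence read.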
SMN2 splice up: increases expression of the SMN2 splice variant; HEK293 SMN2-luciferase splicing reporter, luminescence, 30-36 h; Potency, µM (titrated, usually from 46.1 µM), for the others: at the highest dose activity change, positive = activation, most hits filed as activators; actives 2.8% (n = 210,000); further: % of control where 0% means no effect; nearly all actives have a fitted effect of over 55% in size
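HEK293 cells carry an SMN2 minigene-luciferase reporter in which exon 7 inclusion puts luciferase in frame. Cells were seeded at 2000 cells/well, attached for 10-12 hours, then exposed to compounds for 30-36 hours at 37C before ONE-Glo luminescence.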
ELG1 DNA repair: blocks ELG1-dependent DNA repair in HEK293T cells; HEK293T ELG1-luciferase reporter, luminescence, 16 h; DNA damage induced by 5-fluorouridine; Potency, µM (highest dose often 46.1 µM), without a hit: at the top dose activity change, negative = inhibition, most hits filed as inhibitors; actives 2.3% (n = 330,000); further: on the % scale 0 is the no-effect control and ±100 the full control effect; nearly all actives have a fitted effect of over 55% in size
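HEK293T cells expressing luciferase-tagged ELG1 (2,000/well) received 5-Fluorouridine plus compound or DMSO for 16 hr at 37 °C. Luciferase was read by ONE-Glo luminescence after 30 min at room temperature.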
* hit, by the source's call; ? = inconclusive; nt = no result shown; [ ] = remark or other dose. An excerpt weighted towards active compounds, which were near 9.2% of everything screened. The call rests on the fitted dose curve; in most records, active means well fitted curve in the direction sought with a large enough effect; inconclusive means small, poorly fitted or top-dose-only effect, or another doubt; inactive means no such curve, though single readings can be large; an effect the other way counts as inactive or inconclusive. Potency means the concentration at half of the fitted maximal effect.

SMILES	ELG1 genotox	NPC1 prom act	Rab9 prom act	FLuc modulator	SMN2 splice up	ELG1 DNA repair
Cc1ccccc1CCN(C(=O)CN1C(=O)c2ccccc2S1(=O)=O)C(C(=O)NCC1CCCO1)c1ccncc1 (stereo not given)	1%	1%	2%	4%	-8%	-1%
Nc1nc2ccccc2n1C(=O)c1cccs1	?	?	0.79µM*	2.7µM*	11µM*	?
Cc1cc2c(n1-c1ccc(C(=O)NCc3cccc(Br)c3)cc1)CCC(C)C2 (stereo not given)	nt	nt	nt	-7%	nt	nt
Cn1cc(/C=N/NC(=O)c2ccccc2O)c2ccccc21	9%	?	26%	4.8µM*	nt	?
O=C(NNc1nc2cc3c(cc2s1)OCO3)c1cccc(F)c1	-4%	9%	3%	17µM*	18%	?
Cc1cccc2sc(NC(=O)C3CCCO3)nc12 (stereo not given)	?	?	?	?	20µM*	?
C=CCN(c1ccccc1)S(=O)(=O)c1cccc(C(=O)NNC(=O)c2ccncc2)c1	0%	1%	1%	-2%	nt	30%
C=CCn1c(CC(=O)OC)csc1=Nc1ccc(C(C)=O)cc1	7%	?	-6%	?	-15%	?
Cc1cc(C)c(S(=O)(=O)c2ccccc2Cl)c(=O)[nH]1	1%	-4%	15%	1%	nt	1%
COc1ccc(C(=O)Nc2cnc3ccccn3c2=O)cc1	?	2.8µM*	3.5µM*	17µM*	18µM*	?
CCc1nc(SCC(=O)N2CC(=O)Nc3ccccc32)c2c(C)c(C)sc2n1	-8%	1%	-2%	-15%	-14%	23µM*
O=C(c1cc(-c2cccs2)on1)N1CCOCC1	?	2.8µM*	?	19µM*	?	?
COc1ccc(NC(=O)COC(=O)CCC2CCCC2)c(OC)c1	3%	nt	nt	nt	nt	0%
CCC(=O)N1CCC2(CC1)Oc1ccc(F)cc1C(=O)C21CC(c2ccc(Cl)cc2)=NO1 (stereo not given)	-8%	-9%	-11%	-2%	nt	-5%
CCCCCc1ccc(OCCC[n+]2ccccc2)c(CCCCC)c1	-3%	-21%	-11%	1%	nt	?
COc1cc(OC)cc(N(C(=O)CNC(=O)c2ccco2)C(C(=O)NCC2CCCO2)c2ccccc2)c1 (stereo not given)	-20%	?	2%	-2%	nt	-25%
Cc1ccc(C)c(N(CC(=O)NC2CCCCC2)C(=O)CNC(=O)c2ccco2)c1	-22%	-3%	-1%	-2%	nt	0%
COc1ccc(NC(=S)NC(=O)c2ccc(Br)o2)cc1	?	?	3.2µM*	9.5µM*	8.9µM*	?
O=C(NCC1CCCO1)c1cc(-c2ccccc2F)no1 (stereo not given)	?	?	2.8µM*	15µM*	nt	?
N#Cc1c(N)nc2c(c1-c1cccnc1)CCCCC2	-17%	4%	5%	5%	-7%	13µM*
CCOc1cccc(C(=O)Nc2ccc3oc(-c4ccncc4)nc3c2)c1	nt	nt	nt	?	-20%	nt
Brc1ccccc1-n1nnc(-c2ccnc3ccccc23)n1	0%	2%	19%	17µM*	nt	-13%
Cc1cc(N2CCN(C(=O)c3ccco3)CC2)n2nc(-c3cccc(Cl)c3)cc2n1	-53%	-2%	-9%	5%	-31%	13µM*
CC(C)Cn1c(N)c(C(=O)COC(=O)c2cc(-c3ccccc3)nc3ccccc23)c(=O)n(C)c1=O	-7%	-9%	-4%	-5%	-39%	7.3µM*
O=C(Cc1ccc(F)cc1)Nc1nnc(SCC(=O)N2CCCCC2)s1	0%	-4%	-8%	0%	-9%	-3%
SMILES	ELG1 genotox	NPC1 prom act	Rab9 prom act	FLuc modulator	SMN2 splice up	ELG1 DNA repair
COc1cc(-c2ccc3sc(-c4ccsc4)c(C#CCO)c3c2)cc(OC)c1OC	-11%	-4%	-7%	-10%	nt	9.2µM*
O=C(CN1C(=O)COc2ccc(S(=O)(=O)N3CCOCC3)cc21)N1CCN(c2ccc(F)cc2)CC1	nt	nt	nt	-2%	3%	nt
COc1ccc(NC(=O)c2cc(S(=O)(=O)N3CCOCC3)ccc2C)cc1S(=O)(=O)N1CCOCC1	-1%	nt	nt	nt	nt	?
CC(C)(C)OC(=O)N1Cc2ccccc2C[C@H]1C(=O)NCC(=O)Nc1ccc2c(c1)OCCO2	?	1%	0%	21µM*	nt	?
Cc1cc2c(cc1S(=O)(=O)Nc1ccc(C(C)C)cc1)OCCN2C	nt	5%	-3%	2%	nt	nt
CCC(=O)Nc1ccc2c(c1)nc(CCNC(=O)c1ccco1)n2C	1%	1%	-5%	-1%	nt	-7%
Cc1sc(-n2cccc2)c(C(C)NC(=O)Nc2cccc(C(F)(F)F)c2)c1C (stereo not given)	nt	nt	nt	4%	-18%	nt
CCOC(=O)N1CCc2c(sc(NC(=O)C3COc4ccccc4O3)c2C(N)=O)C1 (stereo not given)	-11%	18%	12%	4%	nt	?
O=C(Nc1ccc(N2CCCCC2)cc1)c1ccccc1	?	0.4µM*	0.28µM*	1.9µM*	1.4µM*	?
O=C(CSc1nnc(-c2ccccc2Br)o1)N1CCOCC1	?	2.8µM*	4µM*	19µM*	nt	?
OCCC1CN(Cc2cnc(-c3ccc(Cl)cc3)nc2)CCN1C1CCCC1 (stereo not given)	0%	2%	-15%	-1%	nt	6.5µM*
O=c1cc2c(nn1Cc1ccc(Cl)cc1Cl)-c1ccccc1CC2	-2%	1%	-4%	-1%	-32%	-19%
COc1cccc(NC(=O)CN(C)C(=O)c2cc(S(=O)(=O)N3CCCCCC3)ccc2OC)c1	0%	-2%	-2%	0%	nt	-16%
Fc1ccc(Nc2ccnc(C(F)(F)F)c2)cc1	1%	-3%	-6%	-2%	nt	?
COc1ccccc1C(=O)N/N=C/c1cnc2ccccc2n1	?	?	?	?	16µM*	?
COc1ccc(CCNC(=O)Cn2nnc(-c3cccc(C(F)(F)F)c3)n2)cc1OC	nt	nt	nt	-1%	0%	nt
COc1cc(/C=C2\C(=O)N(c3ccccc3)N=C2C)ccc1Oc1ccc([N+](=O)[O-])cc1[N+](=O)[O-]	2%	0%	4%	?	-18%	?
CCCNC(=O)N1CCCN(S(=O)(=O)c2ccc3c(ccn3CC)c2)CC1	nt	nt	nt	3%	nt	nt
COc1ccc(Br)cc1C(=O)Nc1nc2ccc(F)cc2s1	nt	nt	nt	?	-54%	nt
O=c1c(-c2ccc(O)cc2)coc2cc(OC3OC(CO)C(O)C(O)C3O)cc(O)c12 (stereo not given)	15µM*	?	?	24µM*	?	?
O=C(COc1ccccc1)Nc1ncccn1	?	-5%	8%	-21%	-9%	?
CCC(C)(C)NC(=O)CCCSc1nc2ccccc2s1	12%	?	?	24µM*	?	-16%
